PubChem BioAssay (NCATS)
Results filed as inconclusive are left out. Calls of active or inactive are those of the source. Unless noted, calls come from the whole dose curve; as a rule, active = well fitted curve in the direction sought with a large enough effect; inconclusive = small, poorly fitted or top-dose-only effect, or another doubt; inactive = no such curve, though single readings can be large; an effect the other way counts as inactive or inconclusive.

Legend:
[1] = HEK-293 Cancer Cell Toxicity qHTS against the NCATS CANVASS Library (AID 1347355)
How it was run: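 Cells were seeded at 1000 per well and allowed to settle 4 hours at 37 degrees C before pin transfer of compounds as an 11-point series. Viability was read by CellTiter-Glo luminescence after 72 hours' exposure.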

[2] = HEK293 18hr Apoptosis Induction qHTS against the NCATS CANVASS Library (AID 1347357)
How it was run: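 Cells seeded at 500/well in DMEM + 10% FBS. Compounds pinned, 11 concentrations. 18 h, 37 degrees C/5% CO2. Caspase-Glo 3/7 added, 15 min RT dark, luminescence read.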

[3] = HPAF-II 12hr Apoptosis Induction qHTS against the NCATS CANVASS Library (AID 1347358)
How it was run: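 HPAF-II cells (500/well, DMEM + 10% FBS) were exposed to compounds for 12 hours at 37 degrees C. Caspase-3/7 activity was then read by Caspase-Glo 3/7 luminescence after 15 min at room temperature.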

[4] = HEK293 24hr Apoptosis Induction qHTS against the NCATS CANVASS Library (AID 1347359)
How it was run: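 Caspase-3/7 activation measured as luminescence from the DEVD-based Caspase-Glo reagent, 15 min at room temperature, following 24-hour compound treatment of HEK293 cells.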

[5] = HEK293 12hr Apoptosis Induction qHTS against the NCATS CANVASS Library (AID 1347361)
How it was run: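 Cells are seeded, dosed with an 11-point compound series and incubated 12 hours. Caspase-3/7 activity is detected by luminescent DEVD-substrate reagent after 15 minutes at room temperature.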

[6] = test system: NAD(P)H diaphorase (Clostridium kluyveri); experiment: Diaphorse counterscreen qHTS: Assay Interference Panel against the NCATS CANVASS Library (AID 1347362)
How it was run: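 Counterscreen for coupling-enzyme interference: resorufin fluorescence from resazurin/NADH turnover, read after 5 min at room temperature. Compounds were tested over an 11-point series after 15 min dark preincubation with diaphorase in PBS-Tween.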

[7] = biological target: Luciferin 4-monooxygenase (Photinus pyralis) (UniProt P08659); experiment: Firefly luciferase counterscreen qHTS: Assay Interference Panel against the NCATS CANVASS Library (AID 1347363)
How it was run: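 Luminescence inhibition readout: compounds (11-point qHTS) sat 15 min at room temperature with substrate mix (0.013 mM luciferin and ATP), then firefly luciferase was added and signal read 5 min later.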

[8] = KB-3-1 Cancer Cell Toxicity qHTS against the NCATS CANVASS Library (AID 1347366)
How it was run: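 Luminescence from CellTiter-Glo (10 min, room temperature) measured KB-3-1 viability after 72 hr compound exposure at 37C. Cells were seeded at 500/well and tested in an 11-point series.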

[9] = MCF7 Cancer Cell Toxicity qHTS against the NCATS CANVASS Library (AID 1347369)
How it was run: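 Cells seeded at 500/well, then compound pinned. Plates incubated 72 hr at 37C, 5% CO2. CellTiterGlo added; luminescence read.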

[10] = qHTS for ATAD5 Antagonist screened against the NCATS CANVASS Library (AID 1347370)
How it was run: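 HEK293T cells with a stably integrated ATAD5-controlled luciferase reporter were exposed to compounds (11-pt) alongside 10 uM 5-fluorouridine as ATAD5 stabilizer for 16hr at 37C. Viability was read by CellTiter-Fluor fluorescence, then ATAD5 by luminescence.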

[11] = biological target: Nuclear receptor subfamily 1 group I member 3 (Homo sapiens) (UniProt Q14994); experiment: qHTS for Constitutive Androstane Receptor (CAR) Antagonist screened against the NCATS CANVASS Library (AID 1347372)
How it was run: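 HepG2-CYP2B6-hCAR double-stable cells plated, 4hr attach; cpd pin-transferred; CITCO 50 nM final; 24hr 37C/5% CO2; CellTiter-Fluor 1hr (fluorescence), then ONE-Glo luminescence.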

[12] = biological target: Nuclear receptor subfamily 1 group I member 3 (Homo sapiens) (UniProt Q14994); experiment: qHTS for Constitutive Androstane Receptor (CAR) Agonist screened against the NCATS CANVASS Library (AID 1347373)
How it was run: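 HepG2 cells stably expressing hCAR and a CYP2B6-2.2kb luciferase reporter were treated for 24hr at 37C with compounds (11-point qHTS) in the presence of 1.5uM PK11195. Reporter activation was read by ONE-Glo luminescence.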

[13] = DH5-alpha competent E. coli microbial cell viability qHTS against the NCATS CANVASS Library (AID 1347377); details: outcome: at 46.1 µM (top of the series)
How it was run: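 DH5-alpha E. coli suspension (0.9 OD culture diluted to 0.2 OD) exposed to compounds in an 11-point series, overnight at 37C, 5% CO2. Viability read as ATP by BacTiter-Glo luminescence after 20 min at room temperature.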

[14] = qHTS for H2AX Agonists against the NCATS CANVASS Library (AID 1347378)
How it was run: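 CHO-K1, 1000 cells/well, o/n 37C; cpd several conc, 3 hr 37C, 0.76% DMSO; lyse 30 min RT; cryptate anti-pH2AX(S139) + d2 anti-H2AX, 24 hr RT; HTRF 665/620.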

[15] = qHTS for Inflammasome Signaling Inhibitors: IL-1-beta AlphaLISA screen against the NCATS CANVASS Library (AID 1347379)
How it was run: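 Human THP-1 cells were pretreated 1 hr at 37 °C with compounds (up to 57.5 uM final), then stimulated with LPS (250 ng/mL final) and ATP (1.25 mM final). Secreted IL-1B was read by AlphaLISA after 16 hr.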

[16] = qHTS for Antimalaria activity screened against the NCATS CANVASS Library (AID 1347380)
How it was run: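 P. falciparum Dd2-infected RBCs (2.5% hematocrit final, 0.3% parasitemia) in Albumax II RPMI were exposed to compounds in an 11-point qHTS series for 72 h at 37C under 5% O2/5% CO2, then lysed with SYBR Green.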

[17] = Inflammasome Signaling qHTS Counterscreen: IL-1-beta AlphaLISA counterscreen against the NCATS CANVASS Library (AID 1347381)
How it was run: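 To flag interference with the AlphaLISA read-out, a known amount of purified IL-1-beta (4 pg) replaced cell supernatant. Detection used anti-IL-1-beta acceptor beads, biotinylated antibody and streptavidin donor beads at room temperature.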

[18] = Cytotoxicity qHTS for assessment of Hepg2 cells membrane integrity screened against the NCATS CANVASS Library (AID 1347387)
How it was run: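 HepG2 cells (2000/well) attached overnight at 37C, then received compounds in an 11-point series at 0.59 nM - 46 uM final for 5 hr. LDH release was detected fluorometrically (ex 560/em 590 nm) with CytoTox-ONE reagent after 10 min at room temperature.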

[19] = qHTS for Activators of p53 Stress Response Pathway screened against the NCATS CANVASS Library (AID 1347388)
How it was run: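 Beta-lactamase reporter driven by p53 response elements in HCT-116 cells, read as the 460 nm/530 nm emission ratio after CCF4 loading, following 16 h of exposure to an 11-point series. Cell viability was measured in the same wells by CellTiter-Glo luminescence.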

[20] = qHTS assay for small molecule disruptors of mitochondrial membrane potential screened against the NCATS CANVASS Library (AID 1347389)
How it was run: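 HepG2 cells (2,000/well) were plated overnight at 37C, exposed to compound for 1 hr at 37C/5% CO2, then loaded with Mito-MPS dye for 30 min. Depolarization was read as a drop in red (590 nm) to green (535 nm) fluorescence ratio.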

[21] = qHTS for activators of Nrf2/ARE signaling pathway screened against the NCATS CANVASS Library (AID 1347391)
How it was run: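 ARE-bla HepG2 beta-lactamase reporter cells, 2000 cells/well, were preincubated 5 h, then exposed to compounds (11-point series) for 16 h at 37C. CCF4 fluorescence (ex 405, em 460/530 nm) after 2 h at room temperature.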

[22] = qHTS for activators of dead-cell proteases activity screened against the NCATS CANVASS Library (AID 1347392)
How it was run: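 Compounds are pin-transferred onto attached HepG2 cells, giving 11 final concentrations. After 5 h at 37C, AAF-aminoluciferin reagent is added and luminescence is recorded at room temperature.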

[23] = Vero-766 cells viability qHTS against the NCATS CANVASS Library: Counterscreen for Zika virus inhibition assay (AID 1347394)
How it was run: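 Vero 766, no virus; 1000 cells/well; o/n attach; cpd 11-pt; 72 h, 37C, 5% CO2; CTG luminescence; cell-free media wells = 100% inhibition.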

[24] = qHTS for inhibitors of Wild type Zika virus screened against the NCATS CANVASS Library (AID 1347396)
How it was run: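 Luminescent CellTiter Glo read-out of virus-induced cytotoxicity, 72 h post-infection, in Vero 766 cells. Compounds were tested at 11 concentrations; uninfected, vehicle-treated wells defined 100% inhibition.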

[25] = Viability qHTS for inhibitors of the SERCaMP assay screened against the NCATS CANVASS Library (AID 1347400)
How it was run: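 SH-SY5Y-GLuc SERCaMP MJH297-derived cells (1000 cells/well) were pre-incubated 4 h at 37C, then exposed to compounds for 48 h. Viability was read as CellTiter-Glo luminescence; bortezomib served as positive control.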

[26] = Redox Reaction Profiling qHTS: Assay Interference Panel against the NCATS CANVASS Library (AID 1347401)
How it was run: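 Cell-free redox surrogate: 5 uM resazurin + 200 uM DTT, 50 mM HEPES pH 7.3/50 mM NaCl; cpds pinned, 11-pt qHTS; Ex525/Em598 read t0 and t=15 min, dark.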

[27] = qHTS for inhibitors of Rabies Virus screened against the NCATS CANVASS Library (AID 1347402; calls by dose curve)
[28] = NCATS anti-infectives library activity on HEK293 viability as a counter-qHTS vs the C. elegans viability qHTS (AID 1745854)
How it was run: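 HEK293 cells, 1500 per well, exposed 24 hr at 37C in 5% CO2 to compounds in a 1:5 titration, up to 41.7 uM final. Viability read as CellTiter-Glo luminescence after 10 min at room temperature.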

[29] = NCATS anti-infectives library activity on the primary C. elegans qHTS viability assay (AID 1745855; calls by dose curve)
How it was run: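 Viability is taken from GFP fluorescence of PE254-GFP-FLuc C. elegans imaged by laser cytometry over 7 days. Ten L1 worms per well grow at 21 °C on TOP10 E. coli capsules with titrated compound; levamisole marks toxicity.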

Measured: Potency

Chain of Nuclear receptor subfamily 1 group I member 3 (Homo sapiens) (Q14994 whole entry, looked up): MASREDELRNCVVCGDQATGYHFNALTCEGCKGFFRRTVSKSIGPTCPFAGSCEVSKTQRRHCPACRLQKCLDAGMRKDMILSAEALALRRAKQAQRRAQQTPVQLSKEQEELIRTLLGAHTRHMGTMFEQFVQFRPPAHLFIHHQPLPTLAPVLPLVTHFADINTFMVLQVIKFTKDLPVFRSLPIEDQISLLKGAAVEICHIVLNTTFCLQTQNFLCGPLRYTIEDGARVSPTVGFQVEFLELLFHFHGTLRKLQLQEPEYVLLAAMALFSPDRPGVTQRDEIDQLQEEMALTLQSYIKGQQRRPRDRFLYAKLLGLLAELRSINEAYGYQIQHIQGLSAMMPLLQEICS
Chain of Luciferin 4-monooxygenase (Photinus pyralis) (P08659 whole entry, looked up): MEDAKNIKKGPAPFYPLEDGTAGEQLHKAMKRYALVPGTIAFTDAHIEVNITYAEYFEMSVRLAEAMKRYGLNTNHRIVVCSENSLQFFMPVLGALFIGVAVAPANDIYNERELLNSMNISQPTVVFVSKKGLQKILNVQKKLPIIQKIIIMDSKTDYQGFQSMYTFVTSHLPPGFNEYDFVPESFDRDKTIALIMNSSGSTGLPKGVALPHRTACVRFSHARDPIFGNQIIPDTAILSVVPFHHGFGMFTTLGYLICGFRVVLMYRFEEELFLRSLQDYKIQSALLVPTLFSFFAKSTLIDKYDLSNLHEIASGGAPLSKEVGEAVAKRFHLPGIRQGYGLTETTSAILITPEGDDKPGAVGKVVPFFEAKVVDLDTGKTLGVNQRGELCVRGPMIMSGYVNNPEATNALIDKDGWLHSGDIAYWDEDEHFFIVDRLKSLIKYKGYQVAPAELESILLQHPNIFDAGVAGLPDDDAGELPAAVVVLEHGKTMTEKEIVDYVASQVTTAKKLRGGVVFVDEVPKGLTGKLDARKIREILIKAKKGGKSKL

CN(C)Cc1c[nH]c2ccccc12
inactive: [1] | [2] | [3] | [4] | [5] | [6] | [7] | [8] | [9] | [10] | [11] | [12] | [13] | [14] | [15] | [16] | [17] | [18] | [19] | [20] | [21] | [22] | [23] | [24] | [25] | [26] | [27] | [28] | [29]
